# Measurements reported in PubChem BioAssay (NCATS).
# Results filed as inconclusive are left out. The source made the active and inactive calls. The call rests on the fitted dose curve; in most records, active means well fitted inhibition curve with a large enough effect in the polarisation, with a control signal flat (not every such curve was filed as active); inconclusive means small, poorly fitted or top-dose-only effect, or effect the other way; inactive means flat fitted curve, though single readings scatter; the % refers to the polarisation.
# Target: Peptidyl-prolyl cis-trans isomerase NIMA-interacting 1 (Homo sapiens) (UniProt Q13526)
# Experiment: qHTS Validation Assay to Find Inhibitors of Pin1 (AID 504536)
# Settings: Pin1 fluorescence polarization peptide binding assay; series mostly up to 57.5 µM; activity, negative = inhibition: at the top concentration
# Text: NIH Molecular Libraries Probe Production Network [MLPCN]
# NIH Chemical Genomics Center [NCGC]
# The unique chemical properties of Pro allow for the adoption of two completely distinct amide bond conformations (cis and trans). Peptidyl-prolyl cis/trans isomerases (PPIases) are evolutionary conserved enzymes that catalyze cis/trans isomerization of peptidyl-prolyl peptide bonds. Distinct from all other PPIases such as cyclophilins and FK506-binding proteins (FKBPs), Pin1 binds a subset of phos.Ser/Thr-Pro-containing proteins using its protein-targeting WW domain and isomerizes only specific phos.Ser/Thr-Pro bonds, which cannot be effectively catalyzed by other known PPIases.
# Pin1-catalyzed conformational regulation can control a spectrum of activities of many key regulators in diverse cellular processes such as cell growth, genotoxic and other stress responses, immune response, germ cell development, neuronal differentiation and survival. Pin1 has emerged as a novel molecular timer that modulates its multiple targets at various steps of a given cellular process to synergistically control the amplitude and duration of a cellular response or process. Importantly, Pin1 is tightly regulated by multiple levels and its deregulation has an important role in a growing number of pathological conditions, including cancer, Alzheimer's disease, aging, asthma and microbial infection, providing a potentially new therapeutic option.
# The goal of this screen is to find small-molecule inhibitors of Pin1 using a fluorescence polarization competition assay. A HiFluor-488-labeled peptide binds to the active site of Pin1 and can be displaced by compounds. Compounds were screened as a concentration-titration series that ranged from 57 uM to 0.7 nM.
# NCGC Assay Protocol Summary:
# Pin1 (0.6 uM) was dispensed into black, solid 1536-well plates at 2 uL/well in 10 mM HEPES (pH 7.5), 10 mM NaCl, 0.01% Tween20, 1 mM DTT, and 1% glycerol. Then, 23 nL of compounds or DMSO were delivered to each well using a pin tool. Two uL of Pin1-1b-HiFluor488 peptide (10 mM HEPES (pH 7.5), 10 mM NaCl, 0.01% Tween20, 1 mM DTT, and 1% glycerol, 0.02 uM Pin1-1b-HiFluor488) was then dispensed, and plates were incubated at room temperature for 10 min. The plates were measured on a ViewLux plate reader for fluorescence polarization signal using a 480/20 nM nm excitation filter and 540/25 nM nm S and P emission filters with a 20 second exposure. The %Activity was determined from the corrected fluorescence polarization values. Unlabeled Pin1-1c peptide was used as a control (3.5 mM two-fold serial; 20 uM final concentration) along with a 1x (0.3 uM) and 0x (no-enzyme) Pin1 enzyme control to normalize %Activity of identified inhibitors; 0x enzyme values corresponded to 100%Activity (full inhibition), while 1x Pin1 enzyme values were used to normalize 0%Activity (no inhibition).
# Concentration-response curves were fitted to the signals arising from the resulting fluorescence polarization. The concentration-effect curves were then classified based on curve quality (r2), response magnitude and degree of measured activity, and compounds were subsequently categorized based on their curve class.
# Keywords: Peptidyl prolyl isomerase, Pin1, fluorescence polarization, MLSMR, MLPCN, NIH Roadmap, qHTS, NCGC
# Potency means the concentration at half of the fitted maximal effect.
# Peptidyl-prolyl cis-trans isomerase NIMA-interacting 1 (Homo sapiens), sequence (Q13526 whole entry, looked up): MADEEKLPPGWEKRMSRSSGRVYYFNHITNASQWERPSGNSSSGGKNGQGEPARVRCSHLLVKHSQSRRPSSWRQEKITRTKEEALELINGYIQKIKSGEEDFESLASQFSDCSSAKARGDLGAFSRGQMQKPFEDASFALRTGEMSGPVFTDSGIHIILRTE
Structure (SMILES),"activity, negative = inhibition",Potency
NC(N)=Nc1ccc2[nH]c3c(c2c1)C[C@@]1(O)[C@H]2Cc4ccc(O)c5c4[C@@]1(CCN2CC1CC1)[C@H]3O5,-24.4% (inactive),
CCCN(CCC)CCc1c[nH]c2ccc(C(N)=O)cc12,-6.08% (inactive),
NCC(CP(=O)(O)O)c1ccc(Cl)cc1 (stereo not given),-7.57% (inactive),
C[C@H](N)CN1CCc2ccc(Br)cc21,-14.8% (inactive),
C#CCN[C@H](C)Cc1ccccc1,0.774% (inactive),
O=[N+]([O-])c1cc(O)c(O)c([N+](=O)[O-])c1,-6.92% (inactive),
C[C@H](N)Cc1cccc(C(F)(F)F)c1,0.912% (inactive),
CCCn1c(=O)c2[nH]c(C3CCCC3)nc2n(CCCOC(=O)c2ccc(S(=O)(=O)F)cc2)c1=O,0.917% (inactive),
Clc1cc(I)cc(Cl)c1NC1=NCCN1,-28.4% (inactive),
CCCN(CCC)C1Cc2cc(OC)c(OC)cc2C1,4.59% (inactive),
CC(C)NP(=O)(NC(C)C)OP(=O)(NC(C)C)NC(C)C,-0.505% (inactive),
C/C(O)=C(\C#N)C(=O)Nc1cc(Br)ccc1Br,-2.18% (inactive),
NC(C(=O)O)c1cc(=O)[nH]o1 (stereo not given),1.8% (inactive),
CC(C)(O)[C@@H]1C2OC(=O)[C@@H]1[C@]1(O)C[C@H]3O[C@]34C(=O)O[C@H]2[C@]14C (tested in a mixture with another compound),-3.47% (inactive),
C[N+]1(C)CCN(c2ccccc2)CC1,1.49% (inactive),
C[C@]12Cc3cn4c(nc3C=C1CCC1C2CC[C@@]2(C)[C@H]1CC[C@@]2(O)C#N)nc1ccccc14 (stereo not given in full),-9.05% (inactive),
Cc1c2ccncc2c(C)c2c1[nH]c1ccccc12,0.935% (inactive),
COc1ccc2c(c1)/C(=C/c1cnc[nH]1)C(=O)N2,-0.0521% (inactive),
C[C@H](Cc1ccc2c(c1)OC(C(=O)O)(C(=O)O)O2)NC[C@H](O)c1cccc(Cl)c1,1.57% (inactive),
O=S1(=O)N(CCN2CC=C(c3c[nH]c4cc(F)ccc34)CC2)c2cccc3c2N1CCC3,-4.05% (inactive),

Structure (SMILES),"activity, negative = inhibition",Potency
C=CCN(C1=NCCN1)c1c(Cl)cccc1Cl,5.63% (inactive),
C[N+]1(C)CCc2cc3c(cc2[C@H]1[C@@H]1OC(=O)c2c1ccc1c2OCO1)OCO3,0.391% (inactive),
CO[C@H]1CC=C2CCN3CCC4=C(CC(=O)OC4)[C@]23C1,-2.17% (inactive),
O=C1CC[C@@]2(O)C3Cc4ccc(O)c5c4C2(CCN3CC2CC2)[C@H]1O5 (stereo not given in full),-20.3% (inactive),
N[C@@H](Cn1oc(=O)[nH]c1=O)C(=O)O,-8.46% (inactive),
CN1CCc2cc(O)cc3c2[C@H]1Cc1ccc(O)c(O)c1-3,-2.31% (inactive),
C[N+](C)(C)CCOC(=O)CBr,-7.61% (inactive),
N#CCCN,3.14% (inactive),
COc1cc(CC(C)N)c(OC)cc1I (stereo not given),7.97% (inactive),
CCS(=O)(=O)Nc1cccc(C(=C2CCCCC2)c2cnc[nH]2)c1,-2.3% (inactive),
N[C@@]1(C(=O)O)CC[C@@H](C(=O)O)C1,-9.64% (inactive),
N=C(N)c1ccc(CS(=O)(=O)F)cc1,-6.1% (inactive),
Clc1ccc(N2CC3CCC(C2)N3)nn1,2.69% (inactive),
CC(N)[C@H](O)c1ccc(O)c(O)c1 (stereo not given in full),,13.5 µM (active)
NC(N)=NOCC[C@H](N)C(=O)O,-0.208% (inactive),
O=C1C=CC(=O)C=C1,-3.93% (inactive),
CCCN1CCc2cc(O)cc3c2[C@H]1Cc1ccc(O)c(O)c1-3,-0.167% (inactive),
COc1ccc2c(c1)[C@@]13CCCC[C@H]1[C@@H](C2)NCC3,0.158% (inactive),
COc1ccc2[nH]c3c(c2c1)CCNC3,-4.92% (inactive),
CCCN1CC[C@@H]2c3cc(O)ccc3CC[C@@H]21,-2.45% (inactive),
